Measurements as given in the supplement of paper PMC7411640.
Structures can show the parent of a compound that is named as a salt.

Test system: MDA-MB-468
Test: phospho-S6 immunofluorescence (DAPI-normalised), per-plate z-score; higher = higher phospho-S6 signal (less pathway suppression)
Settings: 24 h
Experimental: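 GPCR-targeted compound library (MedChemExpress HY-L006) tested on MDA-MB-468 PTEN-null TNBC cells in 384-well plates at 0.1, 1 or 10 uM, combined with vehicle, GDC0941 450 nM or lapatinib 1 uM, for 24 h. Phospho-S6 (S240/244) immunofluorescence normalised to DAPI and expressed as a per-plate z-score; values are the mean of biological triplicates.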

Row | SMILES | phospho-S6 immunofluorescence (z-score) (co-treatment: GDC0941 450 nM) | phospho-S6 immunofluorescence (z-score) (co-treatment: lapatinib 1 uM) | phospho-S6 immunofluorescence (z-score) (co-treatment: vehicle)
1 | N#Cc1ccc2[nH]cc(CCCCN3CCN(c4ccc5oc(C(N)=O)cc5c4)CC3)c2c1 [Vilazodone (Hydrochloride)] (compound 10 µM) | -0.01 | -0.76 | 0.65
2 | c1ccc(CN(CC2=NCCN2)c2ccccc2)cc1 [Antazoline (hydrochloride)] (compound 10 µM) | 0.27 | 0.23 | 1.23
3 | CC(C)(N)C(=O)N[C@H](COCc1ccccc1)C(=O)N1CCC2(CC1)CN(S(C)(=O)=O)c1ccccc12 [Ibutamoren (Mesylate)] (compound 10 µM) | -2.77 | -7.75 | -5.38
4 | COc1ccc(CC(C)NCC(O)c2ccc(O)c(NC=O)c2)cc1 (stereo unspecified) [Formoterol (Fumarate)] (compound 10 µM) | 1.08 | 0.77 | 0.16
5 | CN(C)N(C)C(=O)[C@@]1(Cc2ccccc2)CCCN(C(=O)[C@@H](Cc2c[nH]c3ccccc23)NC(=O)C(C)(C)N)C1 [Anamorelin (hydrochloride)] (compound 10 µM) | -1.14 | -0.96 | -0.1
6 | COC(c1ccccc1)(c1ccccc1)[C@H](Oc1nc(C)cc(C)n1)C(=O)O [Ambrisentan] (compound 10 µM) | 1.18 | 0.5 | -0.07
7 | Nc1nc(-c2nn(Cc3ccccc3F)c3ncccc23)ncc1C1CC1 (compound 10 µM) | 1.07 | 2.78 | -0.52
8 | CC(C[N+](C)(C)C)OC(N)=O (stereo unspecified) [Bethanechol (chloride)] (compound 10 µM) | 0.67 | 0.01 | 0.6
9 | CCOC(=O)O[C@]1(C(=O)OCCl)CC[C@H]2[C@@H]3CCC4=CC(=O)C=C[C@]4(C)[C@H]3[C@@H](O)C[C@@]21C [Loteprednol Etabonate] (compound 10 µM) | -0.86 | 0.31 | -1.08
10 | COc1cc2c(NC3CCN(C(C)C)CC3)nc(N3CCC(F)(F)CC3)nc2cc1OCCCN1CCCC1 (compound 10 µM) | 1.81 | 3.34 | 1.97
11 | Cc1c(CC(=O)O)c2cccnc2n1Cc1ccc(S(C)(=O)=O)cc1C(F)(F)F [Fevipiprant] (compound 10 µM) | -2.62 | -1.74 | -0.9
12 | Cc1nccn1CCC(C(N)=O)(c1ccccc1)c1ccccc1 [Imidafenacin] (compound 10 µM) | -0.05 | 0.38 | 0.28
13 | O=C1c2cccc3c2[C@H](CCC3)CN1[C@@H]1CN2CCC1CC2 [Palonosetron (Hydrochloride)] (compound 10 µM) | -0.7 | 0.4 | -0.33
14 | c1ccc2c(c1)CCCC2C1=NCCN1 (stereo unspecified) [Tetrahydrozoline (hydrochloride)] (compound 10 µM) | 0.32 | 0.87 | 0.75
15 | O=c1ccn([C@@H]2O[C@H](COP(=O)(O)OP(=O)(O)OP(=O)(O)OP(=O)(O)OC[C@H]3O[C@@H](n4ccc(=O)[nH]c4=O)[C@H](O)[C@@H]3O)[C@@H](O)[C@H]2O)c(=O)[nH]1 [Diquafosol (tetrasodium)] (compound 10 µM) | 0.01 | 0.71 | -0.38
16 | CC(C)N(CC[C@H](c1ccccc1)c1cc(CO)ccc1O)C(C)C [(R)-5-Hydroxymethyl Tolterodine] (compound 10 µM) | 0.35 | 0.44 | 0.11
17 | OC[C@H]1O[C@@H](n2cnc3c(NCc4ccc(O)cc4)ncnc32)[C@H](O)[C@@H]1O [N6-(4-Hydroxybenzyl)adenosine] (compound 10 µM) | -0.95 | 1.31 | 0.96
18 | C/C(=N\NC(=O)C(NC(=O)c1ccccc1)c1n[nH]c(=O)c2ccccc12)c1cccc(Br)c1 (stereo unspecified) (compound 10 µM) | 0.96 | 0.13 | 0.95
19 | Cc1ccccc1C(=O)Nc1ccc(C(=O)N2CCCC(N(C)C)c3ccccc32)cc1 (stereo unspecified) [Mozavaptan] (compound 10 µM) | -0.25 | -0.18 | -0.16
20 | Cc1cncc(CN2CCC(=C3c4ccc(Cl)cc4CCc4cccnc43)CC2)c1 [Rupatadine (Fumarate)] (compound 10 µM) | -1.47 | -2.09 | -1.45
21 | O=S(=O)(c1ccccc1)c1cnc2c(N3CCNCC3)cccc2c1 (compound 10 µM) | 0.13 | -2.25 | 0.76
22 | CCN(CC)CCCC(C)Nc1nc(C)cc(Nc2ccc3nc(C)cc(N)c3c2)n1 (stereo unspecified) (compound 10 µM) | 0.95 | 1.82 | 0.49
